Screening data as filed in PubChem BioAssay.
APP transl inh – APP translation inhibition; SH-SY5Y APP 5'UTR-luciferase reporter, luminescence; inhibition, % at 2 µM; 190,000 compounds, 0.82% hits; AID 1285;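 active = inhibition above a set limit, derived from the sample mean plus 3 SD, cut at about 45% in these data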
BaF3 parental – parental Ba/F3 viability inhibition as JAK2V617F counter-screen; CellTiter-Glo ATP luminescence; AID 1486; inhibition, % at 5.6 µM; 220,000 compounds, 1.1% hits;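 active = inhibition above a per-campaign cutoff, the mean inhibition of all tested compounds plus 3 SD, cut at about 27% in these data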
IEC-6 tox-1 – kills IEC-6 intestinal cells in KLF5 counter-screen; IEC-6 cytotoxicity, luminescence viability; inhibition, % at 5 µM; 290,000 compounds, 0.78% hits; AID 1825
Ba/F3 V617F tox – loss of viability in JAK2V617F-driven Ba/F3 cells | 220,000 compounds, 1.1% hits | Ba/F3 EpoR-JAK2V617F viability, ATP luminescence | inhibition, % at 5.6 µM;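 active = inhibition above the campaign mean plus 3 SD over all tested compounds, cut at about 24% in these data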;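 also: cytokine-independent growth of Ba/F3 cells driven by EpoR plus mutant JAK2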
aSyn UTR inh – 5' untranslated region of α-synuclein, MLPCN primary screen; alpha-synuclein 5'UTR reporter, inhibitor activity; inhibition, % (tested at 7.5 µM); 300,000 compounds, 0.82% hits; AID 1813; in the data active = inhibition above about 60%;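 also: H4 neuroglioblastoma cells stably carrying SNCA 5'UTR luciferase fusion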
KLF5 inh – kruppel-like factor 5 inhibition; DLD-1 KLF5 promoter-luciferase reporter, luminescence; 290,000 compounds, 0.23% hits; inhibition, % at 5 µM;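 active = inhibition above a per-plate limit of that plate's mean compound inhibition plus 3 SD, cut at about 60% in these data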;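 also: higher means less KLF5 promoter-driven luciferase light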
KLF5 inh confirm – KLF5 inhibition, confirmation assay; shares compounds with KLF5 inh; DLD-1 KLF5 promoter firefly luciferase reporter, luminescence; inhibition, % at 4 µM; 610 compounds, 79% hits;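 active = inhibition above a set limit taken from the earlier primary screen, cut at about 63% in these data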
IEC-6 tox-2 – kills rat IEC-6 cells in KLF5 counter-screen. IEC-6 rat intestinal cells, viability luminescence. 610 compounds, 56% hits. inhibition, % at 4 µM. shares compounds with KLF5 inh. AID 1905; in the data active = inhibition above about 23%;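 also: cells exposed to compounds for 48 hours before viability read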
IEC-6 cytotox cf – confirmation of cytotoxic compounds in rat IEC-6 intestinal epithelial cells | shares compounds with IEC-6 tox-1 | IEC-6 rat intestinal epithelial viability, luminescence | inhibition, % at 5 µM | 1,900 compounds, 63% hits | AID 1907
Large screens that a line does not name were inactive (follow-up assays come after a bar, where shown). A selection: hits, their analogues and other compounds. The true share with any hit is near 2.2%. Rule as the data show it, unless noted: active = inhibition above about 22%; inactive = the rest.

O=C(N/N=C/c1cc(O)ccc1Br)c1cccnc1	IEC-6 tox-1 66.0, KLF5 inh 80.2 (no result: APP transl inh, BaF3 parental, Ba/F3 V617F tox) | KLF5 inh confirm 90.0 | IEC-6 tox-2 inactive | IEC-6 cytotox cf inactive
Cc1ccc2nc(NC(=O)CCCc3nc4ccccc4s3)sc2c1	KLF5 inh 88 | KLF5 inh confirm 98 | IEC-6 tox-2 inactive
Clc1cccc(CN2CCCCCC2)c1	none (no result: APP transl inh, BaF3 parental, Ba/F3 V617F tox)
COc1ccc2c(c1)C(C)=CC(C)(C)N2S(=O)(=O)c1ccc(C)cc1	APP transl inh 84, BaF3 parental 74, IEC-6 tox-1 81, Ba/F3 V617F tox 70, KLF5 inh 87 | KLF5 inh confirm 88 | IEC-6 tox-2 55 | IEC-6 cytotox cf 53
CCc1ccccc1NC(=S)N(Cc1cccc(C)c1)c1cccnc1	none
CCOCCOC(=O)c1[nH]c2c(c1C)C(=O)CC(c1ccccc1)C2 (stereo unspecified)	IEC-6 tox-1 91, KLF5 inh 78 (no result: APP transl inh, BaF3 parental, Ba/F3 V617F tox) | KLF5 inh confirm 87 | IEC-6 tox-2 66 | IEC-6 cytotox cf 76
CC1=Nc2ccccc2/C1=C\c1sc(Nc2ccc(C)cc2)nc1O	APP transl inh 96, BaF3 parental 75, IEC-6 tox-1 79, Ba/F3 V617F tox 76, KLF5 inh 66 | KLF5 inh confirm 85 | IEC-6 tox-2 58 | IEC-6 cytotox cf 54
Cc1ccc(S(=O)(=O)Oc2ccccc2/C=N/NC(N)=S)cc1	APP transl inh 91.0, BaF3 parental 71.5, IEC-6 tox-1 58.2, Ba/F3 V617F tox 81.7, KLF5 inh 65.2 | KLF5 inh confirm 73.0 | IEC-6 tox-2 57.1 | IEC-6 cytotox cf inactive
O=C(c1cnccn1)N(Cc1ccco1)C1(C(=O)NC2CCCC2)CCCCC1	none
Cc1c(C)c2ccc(OCC(=O)Nc3ccccn3)c(C)c2oc1=O	aSyn UTR inh 110, KLF5 inh 91 (no result: APP transl inh, BaF3 parental, Ba/F3 V617F tox) | KLF5 inh confirm inactive | IEC-6 tox-2 inactive
COCCCNc1nnc(Cc2ccc(Cl)cc2)c(=O)[nH]1	IEC-6 tox-1 82.0, aSyn UTR inh 66.5, KLF5 inh 62.2 (no result: APP transl inh, BaF3 parental, Ba/F3 V617F tox) | KLF5 inh confirm 80.4 | IEC-6 tox-2 38.4 | IEC-6 cytotox cf 59.9
COc1ccccc1C(=O)Nc1nc2ccccc2[nH]1	IEC-6 tox-1 80, aSyn UTR inh 100, KLF5 inh 101 (no result: APP transl inh, BaF3 parental, Ba/F3 V617F tox) | KLF5 inh confirm 105 | IEC-6 tox-2 58 | IEC-6 cytotox cf 69
COc1ccc(-n2nnnc2SCC(=O)NCCc2ccccc2)cc1OC	none
O=C(O)c1ccc(-c2ccc(-c3ccccc3)cc2)s1	aSyn UTR inh 64, KLF5 inh 90 (no result: APP transl inh, BaF3 parental, Ba/F3 V617F tox) | KLF5 inh confirm 92 | IEC-6 tox-2 inactive
Cc1c(CC(=O)NCCC(=O)O)c(=O)oc2cc3oc4c(c3cc12)CCCC4	none (no result: APP transl inh, BaF3 parental, Ba/F3 V617F tox)
Cn1c(=N)n(CC(=O)O)c2ccccc21	none
Cc1ccc(NC(=O)CNC(=O)c2ccc(C)o2)cc1	none (no result: APP transl inh, BaF3 parental, Ba/F3 V617F tox)
COc1ccc(OC)c(NC(=O)C(=O)N/N=C(\C)CC(=O)Nc2ccc(Cl)cn2)c1	none (no result: APP transl inh, BaF3 parental, Ba/F3 V617F tox)
O=C(N/N=C/c1c(O)ccc2ccccc12)c1cccnc1	IEC-6 tox-1 75.3, aSyn UTR inh 92.9, KLF5 inh 82.2 (no result: APP transl inh, BaF3 parental, Ba/F3 V617F tox) | KLF5 inh confirm 81.1 | IEC-6 tox-2 inactive | IEC-6 cytotox cf inactive
O=C(N/N=C/c1cc(Br)ccc1O)c1ccncc1	IEC-6 tox-1 22, KLF5 inh 84 (no result: APP transl inh) | KLF5 inh confirm 89 | IEC-6 tox-2 inactive | IEC-6 cytotox cf 29
O=C1C(Nc2ccc(O)cc2)=C/C(=N/S(=O)(=O)c2cccs2)c2ccccc21	APP transl inh 54, BaF3 parental 101, IEC-6 tox-1 102, Ba/F3 V617F tox 87, aSyn UTR inh 114, KLF5 inh 67 | KLF5 inh confirm 114 | IEC-6 tox-2 102 | IEC-6 cytotox cf 103
O=c1c2ccccc2cnn1-c1nc2ccccc2[nH]1	APP transl inh 69, BaF3 parental 65, IEC-6 tox-1 54, Ba/F3 V617F tox 65, aSyn UTR inh 98, KLF5 inh 105 | KLF5 inh confirm 100 | IEC-6 tox-2 52 | IEC-6 cytotox cf 60
c1ccc(-c2ccc(-c3nc(-c4ccccn4)no3)cc2)cc1	APP transl inh 46, aSyn UTR inh 147, KLF5 inh 84 | KLF5 inh confirm 104 | IEC-6 tox-2 inactive
COc1ccc(NC(=O)CN(C)CC(=O)Nc2ccc(Cl)cc2F)cc1	none
COc1ccc(C(=O)Sc2nncc3ccccc23)cc1	none
CC(C)N1CCC(=NNc2ccc(S(=O)(=O)N3CCOCC3)cc2[N+](=O)[O-])CC1	none
COc1cc(/C=N/NS(=O)(=O)c2ccc3ccccc3c2)ccc1OCc1ccc(C(=O)O)cc1	aSyn UTR inh 84, KLF5 inh 65 (no result: APP transl inh) | KLF5 inh confirm inactive | IEC-6 tox-2 inactive
COCC1CCN(C(=O)c2cc(COc3cc(C)c(Cl)c(C)c3)on2)C1 (stereo unspecified)	none (no result: APP transl inh, BaF3 parental, Ba/F3 V617F tox)
O=C(Cc1noc2ccccc12)Nc1ccccn1	none
CCCCCC(=O)N[C@@H](c1ccccc1)[C@@H](O)C(=O)O[C@H]1C[C@@]2(O)[C@@H](OC(=O)c3ccccc3)C3[C@](C)(C(=O)[C@H](OC(C)=O)C(=C1C)C2(C)C)[C@@H](O)C[C@H]1OC[C@@]31OC(C)=O (stereo partly specified)	IEC-6 tox-1 96, aSyn UTR inh 87, KLF5 inh 66 (no result: APP transl inh, BaF3 parental, Ba/F3 V617F tox) | KLF5 inh confirm 84 | IEC-6 tox-2 88 | IEC-6 cytotox cf 86
Cc1ccc(-c2nc(-c3ccccn3)no2)cc1Cl	aSyn UTR inh 104, KLF5 inh 70 | KLF5 inh confirm 89 | IEC-6 tox-2 inactive
CN(C)c1ccc(C(=O)c2ccc(N(C)C)c3ccccc23)cc1	APP transl inh 95.4, BaF3 parental 93.6, IEC-6 tox-1 96.9, Ba/F3 V617F tox 93.7, aSyn UTR inh 89.0, KLF5 inh 80.2 | KLF5 inh confirm 91.5 | IEC-6 tox-2 84.9 | IEC-6 cytotox cf 83.8
CCCC(=O)NC(c1ccccc1Cl)c1ccc2cccnc2c1O (stereo unspecified)	IEC-6 tox-1 97.8, aSyn UTR inh 68.3, KLF5 inh 91.0 (no result: APP transl inh, BaF3 parental, Ba/F3 V617F tox) | KLF5 inh confirm 91.3 | IEC-6 tox-2 77.6 | IEC-6 cytotox cf 76.2
CCOc1ccc(N/C(SCc2cccc([N+](=O)[O-])c2)=C(/C#N)C(N)=O)cc1	none
CC(=O)NC(c1ccccc1)c1cc(Cl)c2cccnc2c1O (stereo unspecified)	IEC-6 tox-1 83.1, KLF5 inh 89.3 (no result: APP transl inh, BaF3 parental, Ba/F3 V617F tox) | KLF5 inh confirm 73.7 | IEC-6 tox-2 87.2 | IEC-6 cytotox cf 72.5
Cc1cccc(N2CCN(C(=O)c3c(-c4ccccc4Cl)noc3C)CC2)c1C	IEC-6 tox-1 73, KLF5 inh 77 (no result: APP transl inh, BaF3 parental, Ba/F3 V617F tox) | KLF5 inh confirm 76 | IEC-6 tox-2 56 | IEC-6 cytotox cf 55
Oc1ccc(/C=N/N=C/c2ccc(O)c(O)c2)cc1O	none (no result: APP transl inh, BaF3 parental, Ba/F3 V617F tox)
O=C(C[n+]1ccccc1)N/N=C/c1cc(Br)ccc1O	none (no result: APP transl inh, BaF3 parental, Ba/F3 V617F tox)
COC(=O)C1=C(CCc2ccccc2)NC(=O)NC1c1ccc(Cl)cc1 (stereo unspecified)	none (no result: APP transl inh, BaF3 parental, IEC-6 tox-1, Ba/F3 V617F tox, KLF5 inh)
C/C(=N\NC(=O)c1nnn(-c2nonc2N)c1-c1ccccc1)c1ccccc1O	IEC-6 tox-1 96, KLF5 inh 62 (no result: APP transl inh, BaF3 parental, Ba/F3 V617F tox) | KLF5 inh confirm 85 | IEC-6 tox-2 63 | IEC-6 cytotox cf 75
O=c1ccc(-c2ccc(S(=O)(=O)Nc3cccc([N+](=O)[O-])c3)s2)n[nH]1	none (no result: APP transl inh, BaF3 parental, Ba/F3 V617F tox)
Cc1[nH]c2ccccc2c1C(=O)CN1CCN(c2ccc(Cl)cc2)CC1	none (no result: APP transl inh, BaF3 parental, Ba/F3 V617F tox)
